Reference: PMC7819943, “Rice protein-binding microarrays: a tool to detect cis-acting elements near promoter regions in rice”
The full ranking holds about 68,000 sequences; the median of “fluorescence intensity (a.u.)” is about 9,100, and the highest 2% start at about 16,000. Many of the other results were omitted from the sample, so the highest values are more common in it than they were.

Each sequence was assayed against OsWRKY34 (Oryza sativa, UniProt Q0JBA9 1-250) (assay: protein-binding microarray (RPBM); PBS, 2% BSA, 51.3 ng/ul salmon testes DNA, 50 uM zinc acetate, 200 nM TF, 25 C, 1 h; high values mean tight binding). Conditions: protein: recombinant; tags: N-terminal polyhistidine and DsRed monomer fusion (pET32a); label: CyDye5-dUTP incorporated in the synthesized complementary strand; 3' TTTTT single-stranded linker to array surface; dsDNA, one strand shown.
Method in brief: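 Binding signal is defined as the fluorescence intensity of each feature in arbitrary units, read on an Axon 4000B scanner. Transcription factors with N-terminal polyhistidine and DsRed fusions came from E. coli BL21-CodonPlus and were purified on Ni–NTA. They were incubated at 200 nM for 1 h at 25 °C on a custom Agilent array that had been made double-stranded with Cy5-dUTP, with 50 µM zinc acetate present, and the array was washed.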

OsWRKY34, sequence (Q0JBA9 entry or part of it): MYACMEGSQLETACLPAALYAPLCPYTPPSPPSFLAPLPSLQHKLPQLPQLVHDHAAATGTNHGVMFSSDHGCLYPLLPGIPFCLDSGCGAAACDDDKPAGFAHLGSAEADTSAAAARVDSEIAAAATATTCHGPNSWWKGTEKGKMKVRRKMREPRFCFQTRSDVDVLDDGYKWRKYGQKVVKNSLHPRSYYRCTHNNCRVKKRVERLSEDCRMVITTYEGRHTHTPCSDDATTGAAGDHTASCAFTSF

Sequence	binding signal
CTTATTTCAAATGTGTGGGTATACATATGTGCACATATATCGGAGTCACCTAGTGCAG	8440 fluorescence intensity (a.u.)
CTGTTGACTTTTTCTTATATGTTTGACCATTCGTCTTATTCGGAGTCACCTAGTGCAG	24600 fluorescence intensity (a.u.)
TTTCATGTCGCTCCTTGTCGTTGCTGCTCTTTGGGTGCAACGGAGTCACCTAGTGCAG	11100 fluorescence intensity (a.u.)
GGTTTTAAAGGGGTTCCATACACGTATGATAATAAGAGACCGGAGTCACCTAGTGCAG	8180 fluorescence intensity (a.u.)
CGTCGTTGACTTTTTTAAACATATTTGACCGTTCGTCTTACGGAGTCACCTAGTGCAG	17100 fluorescence intensity (a.u.)
CGGGAGAGGGAGGTGATGATGGGGCGGCGGAGGATTGGAGCGGAGTCACCTAGTGCAG	8130 fluorescence intensity (a.u.)
GCACGCATGCAGTTCCTTGACCAATTCTCACATCAACCACCGGAGTCACCTAGTGCAG	9100 fluorescence intensity (a.u.)
TGTGCCAGTTGTTAGTCATGATCTTCCTGATGTGTCATCCCGGAGTCACCTAGTGCAG	8080 fluorescence intensity (a.u.)
AGCAGTTGTATTGTTGTGAAATTTAATTTGCTCTTTGACCCGGAGTCACCTAGTGCAG	8200 fluorescence intensity (a.u.)
GATTCTAAACATCCACTCACACCTCATTTTTTTCATTAGCCGGAGTCACCTAGTGCAG	9350 fluorescence intensity (a.u.)
CTCTTGCTCTGCTCTGTTTTTGGCCCATCCTCACCCACAACGGAGTCACCTAGTGCAG	10600 fluorescence intensity (a.u.)
CTCTTCATTTTTTTAATAGATAGCGTCGTTGACTTTTGAACGGAGTCACCTAGTGCAG	14800 fluorescence intensity (a.u.)
TTTGGTGGTGTGCAAGTGGAGTGGTTTATAAAATTATGTCCGGAGTCACCTAGTGCAG	8980 fluorescence intensity (a.u.)
ATACACATGCACATTTAGTTCCTCCCGGTAAGTTCGTCGTCGGAGTCACCTAGTGCAG	8260 fluorescence intensity (a.u.)
GACACCGTTGACTTTTTAAGTACGTGTTTGACCATTCGTCCGGAGTCACCTAGTGCAG	43700 fluorescence intensity (a.u.)
GCTAGGTCAACTTTGCTCTCAGCTCTCGCTCCCGATGCCACGGAGTCACCTAGTGCAG	9760 fluorescence intensity (a.u.)
CCAATATCACGTTGTCCTAGCTCTGCCAACGACTTCATCTCGGAGTCACCTAGTGCAG	8320 fluorescence intensity (a.u.)
CGCCCACCCACGCATCCATCCATCGATCGCAGCCAAATTCCGGAGTCACCTAGTGCAG	9430 fluorescence intensity (a.u.)
GTAATTTAATGTTCATTATGGTGTTTCTTAATTGTTTTTTCGGAGTCACCTAGTGCAG	9320 fluorescence intensity (a.u.)
TTGTGCTGGTTTTGGTTTTGGTTTTGGGTTGCATGTATGTCGGAGTCACCTAGTGCAG	9790 fluorescence intensity (a.u.)
TTCTTTTGCCGTGCTCCCAGATTCTCCGGTCGCCACGACTCGGAGTCACCTAGTGCAG	8590 fluorescence intensity (a.u.)

Sequence	binding signal
GGAGGGTGGAGGGCGGAGGACGGAGGTGGTGGCGCCGCGCCGGAGTCACCTAGTGCAG	9550 fluorescence intensity (a.u.)
GTTAAATTCGAGGGGTTTCTTGTAATTTCGGGGTGGATAACGGAGTCACCTAGTGCAG	16500 fluorescence intensity (a.u.)
ACACCGCACCGCCGCAATCGTTGGCACAAGCTACAACCCTCGGAGTCACCTAGTGCAG	8540 fluorescence intensity (a.u.)
ATCCAATGGTATAATTTTTTTAGGGAAGGGTTTTTTTTTCCGGAGTCACCTAGTGCAG	12600 fluorescence intensity (a.u.)
ATCTTCTATTCACGGCTTGCCATCTGTGCACTGTAATTTTCGGAGTCACCTAGTGCAG	9850 fluorescence intensity (a.u.)
TGTGGGACAGGATGGTCACTAATTTCCGGTTTTGGTTTTACGGAGTCACCTAGTGCAG	8480 fluorescence intensity (a.u.)
ACCCATCCATCGCCAGCCATGCACACCCTCGCTCTGACGACGGAGTCACCTAGTGCAG	8640 fluorescence intensity (a.u.)
AATTTCGTTTTTAATACGCCCAGTGAAATTTGCTGTCTAGCGGAGTCACCTAGTGCAG	17500 fluorescence intensity (a.u.)
CTATCGTCATCCTCGCGATCGCCGCATTCATCCATCCACTCGGAGTCACCTAGTGCAG	12800 fluorescence intensity (a.u.)
ATACTACCTCCGTTTTTTAATAGATGACGTCGTTGACTTTCGGAGTCACCTAGTGCAG	14600 fluorescence intensity (a.u.)
GGGAGTAGTATTGATTTGACCATCGTTGACCAAGAATAAGCGGAGTCACCTAGTGCAG	17400 fluorescence intensity (a.u.)
ATTGATTGATTGGTTGGTTGGTTGGTTGGGTTGATCGATGCGGAGTCACCTAGTGCAG	20300 fluorescence intensity (a.u.)
GGTGGCGTGCAGGGTGGAGCGGGAGGGCGGCGGCGGGTGGCGGAGTCACCTAGTGCAG	17300 fluorescence intensity (a.u.)
TGCACTTCTCCACTTCACTCCTCGTCTCTTGCCGTCTTTTCGGAGTCACCTAGTGCAG	13200 fluorescence intensity (a.u.)
TGCCACCACCTTACCCTTTGCCAACATGCATCCGCTCCAACGGAGTCACCTAGTGCAG	19100 fluorescence intensity (a.u.)
TTGCTTCCTTTGTCCTTACTGACATTATTACCTCAGAGACCGGAGTCACCTAGTGCAG	8870 fluorescence intensity (a.u.)
ACTTGGTTCTTGCTCATCATCTTTCGCTTGCTCGTCAGCTCGGAGTCACCTAGTGCAG	8360 fluorescence intensity (a.u.)
TTCTCACATGTTTGACCATTCGTCTTATTAAAAATTTTATCGGAGTCACCTAGTGCAG	11100 fluorescence intensity (a.u.)
TCGTGGTGGTGGTGGTGGTGGAAGTTAGGGTTTGAGGGTTCGGAGTCACCTAGTGCAG	17300 fluorescence intensity (a.u.)
CGCTTCCTCGCCGCGCGCGCGCCCGCCATCTCCTCGCCTCCGGAGTCACCTAGTGCAG	9350 fluorescence intensity (a.u.)
TTATTATGGTTATATTGTACTAATTCATTGTCCAGGTTTTCGGAGTCACCTAGTGCAG	8430 fluorescence intensity (a.u.)

Sequence	binding signal
GGGGTGGGGTTGGCGGCGACGCGGGCGAGGCCGAGGAGGACGGAGTCACCTAGTGCAG	13400 fluorescence intensity (a.u.)
TTACACTTTCTCCTCCATCATGCGCTCATGGCCATCCATTCGGAGTCACCTAGTGCAG	8320 fluorescence intensity (a.u.)
ATGTATGCACGATGTGAGTGTCCGTGTTTGTAATGTGTTTCGGAGTCACCTAGTGCAG	11300 fluorescence intensity (a.u.)
GACTATCTTGTCGTTCGGTCCAAAAACCGGCGCCTTATGACGGAGTCACCTAGTGCAG	8300 fluorescence intensity (a.u.)
ATACGTCATTTGTATTTGAGTCGGTTTTTAAGTTCCTCCGCGGAGTCACCTAGTGCAG	12200 fluorescence intensity (a.u.)
GCACAAAACCCTCGAGCACCGCCCGCCGCTATATAACAACCGGAGTCACCTAGTGCAG	9960 fluorescence intensity (a.u.)
TATTGGTTTTTGTTTCTGGTGCCACGTCTGCGGCCAAAAACGGAGTCACCTAGTGCAG	9220 fluorescence intensity (a.u.)
TGACTTTTTAGTACGTGTTTGATCATTCGTCTTATTCAAACGGAGTCACCTAGTGCAG	10800 fluorescence intensity (a.u.)
TCGATTGGGGATTGGGGATTGGGGATCAGGAGGGATGGGGCGGAGTCACCTAGTGCAG	20900 fluorescence intensity (a.u.)
GGGTCAGAGGGTAGGTTATTGTTGGGTAGGTGTGGAATTGCGGAGTCACCTAGTGCAG	9800 fluorescence intensity (a.u.)
TGTGATTTGCACCGCATACTTTCCCCGACAATAGATCATCCGGAGTCACCTAGTGCAG	8850 fluorescence intensity (a.u.)
CTAACATTCCCTATGCGGAAACACACACATTCATGCACACCGGAGTCACCTAGTGCAG	8860 fluorescence intensity (a.u.)
GGTTGGGGCGTGGGCGGCTGGGCGCGTGGGTTGCCCGCGACGGAGTCACCTAGTGCAG	15600 fluorescence intensity (a.u.)
TGGGGCTTCTGGTGTGCTCGGTGGTGTTCGCCGCGGCGGCCGGAGTCACCTAGTGCAG	14200 fluorescence intensity (a.u.)
TCTCCTTGATTCCCGCTTCTCACACGCATTATTTGTTTCACGGAGTCACCTAGTGCAG	18500 fluorescence intensity (a.u.)
GTGGTTATTCAATTTGTTGCTTGTTTTTGTTTCAAGTTGGCGGAGTCACCTAGTGCAG	10700 fluorescence intensity (a.u.)
TTATCAAATATTCCATCCGTCTTTTTTGATATTTTAATTTCGGAGTCACCTAGTGCAG	9840 fluorescence intensity (a.u.)
TCGAAATATTTGACACCGTTGACTTTTTAGCACATGTTTGCGGAGTCACCTAGTGCAG	35300 fluorescence intensity (a.u.)
TTATAACATCTCTAGCTTCCTTTTCTAACCGTTTAACTTTCGGAGTCACCTAGTGCAG	8410 fluorescence intensity (a.u.)
TACATTACTTCATATTTTTTTCTGTTTGTGATTTCTATTTCGGAGTCACCTAGTGCAG	9740 fluorescence intensity (a.u.)
ACCCGCTTCTCGTCTCCTCGTCTCCTCGTTCGTCTCTCGCCGGAGTCACCTAGTGCAG	18000 fluorescence intensity (a.u.)
